An excerpt weighted towards active compounds, which were near 9.8% of everything screened.
KDM4E inh – qHTS Assay for Inhibitors of Human Jumonji Domain Containing 2E (JMJD2E); Lysine-specific demethylase 4E (Homo sapiens), B2RXH2; JMJD2E catalytic domain, FDH-coupled NADH fluorescence (FDH is formaldehyde dehydrogenase); Potency, µM (doses to about 57.1 µM), hits mostly inhibitors; 230,000 compounds, 1.6% hits; active = well fitted inhibition curve with a large enough effect, not every such curve was filed as active; inconclusive = small, poorly fitted or top-dose-only effect, or another doubt; inactive = no such curve, though single readings can be large or run the other way; note: nearly all actives have a fitted effect of over 50% in size
Target sequence (B2RXH2 1-337 limits assumed): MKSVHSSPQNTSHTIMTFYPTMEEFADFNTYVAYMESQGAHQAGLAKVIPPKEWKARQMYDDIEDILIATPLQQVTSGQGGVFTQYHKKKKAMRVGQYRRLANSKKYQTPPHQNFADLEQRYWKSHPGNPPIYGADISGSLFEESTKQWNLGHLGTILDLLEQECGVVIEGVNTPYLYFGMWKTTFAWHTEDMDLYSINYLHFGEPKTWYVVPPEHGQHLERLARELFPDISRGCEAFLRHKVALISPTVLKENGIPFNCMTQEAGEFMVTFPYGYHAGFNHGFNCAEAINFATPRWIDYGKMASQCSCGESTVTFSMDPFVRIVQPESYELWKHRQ
HTT aggregate – qHTS Multiplex Assay to Identify Dual Action Probes in a Cell Model of Huntington: Aggregate Formation (GFP) | PC12 HttQ103-GFP aggregates, Acumen cytometry, 40 h | Potency, µM (series often up to 46.1 µM), usual class: inhibitors | 220,000 compounds, 1.1% hits; note: nearly all actives have a fitted effect of over 60% in size
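Ecdysone-promoter PC12 model expressing HTT exon 1 Q103 fused to GFP, induced by tebufenozide at 100 nM final. Compounds titrated; aggregates sized 1–25 µm scored on a 488 nm laser cytometer.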
HTT cytoprotect – qHTS Multiplex Assay to Identify Dual Action Probes in a Cell Model of Huntington: Cytoprotection (ATP); PC12 HTT-Q103 induced, cytoprotection, ATP luminescence, 40 h; Potency, µM (series often up to 56.4 µM), most hits filed as activators; 230,000 compounds, 0.14% hits; AID 1471, 2008; note: nearly all actives have a fitted effect of over 45% in size
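Rat PC12, Q103 Htt exon1-GFP fusion, ecdysone promoter; tebufenozide inducer 100 nM final; compound titration; qHTS, 1500 cells/well; ATPlite luminescent read.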
HPGD inh – qHTS Assay for Inhibitors of HPGD (15-Hydroxyprostaglandin Dehydrogenase). 15-hydroxyprostaglandin dehydrogenase [NAD(+)] (Homo sapiens), P15428. purified HPGD, NADH fluorescence kinetic, PGE2 substrate. Potency, µM, most hits filed as inhibitors. 150,000 compounds, 4.3% hits. AID 894, 2007; active = well fitted inhibition curve with a large enough effect, not every such curve was filed as active; inconclusive = small, poorly fitted or top-dose-only effect, or another doubt; inactive = no such curve, though single readings can be large or run the other way
Target sequence (P15428 whole entry, looked up): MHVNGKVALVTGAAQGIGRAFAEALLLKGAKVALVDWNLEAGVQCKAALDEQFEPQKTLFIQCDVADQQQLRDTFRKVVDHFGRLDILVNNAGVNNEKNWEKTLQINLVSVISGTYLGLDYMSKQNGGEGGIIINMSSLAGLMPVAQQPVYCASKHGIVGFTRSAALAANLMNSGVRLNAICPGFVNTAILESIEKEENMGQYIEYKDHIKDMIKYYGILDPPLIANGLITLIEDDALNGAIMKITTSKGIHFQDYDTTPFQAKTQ
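20 nM HPGD preincubated 15 min at room temperature with compound in 50 mM Tris-HCl pH 8, 0.01% Tween 20. Started with 1 mM NAD+ and 30 uM prostaglandin E2; NADH fluorescence (360/450 nm) read 5 times over 30-s intervals, last minus first.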
ALDH1A1 inh – qHTS Assay for Inhibitors of Aldehyde Dehydrogenase 1 (ALDH1A1); Aldehyde dehydrogenase 1A1 (Homo sapiens), P00352; Purified ALDH1A1, NADH fluorescence, propionaldehyde substrate; Potency, µM (doses to about 75.3 µM), actives largely listed as inhibitors; 220,000 compounds, 7.3% hits; AID 1030, 2008; active = well fitted inhibition curve with a large enough effect, not every such curve was filed as active; inconclusive = small, poorly fitted or top-dose-only effect, or another doubt; inactive = no such curve, though single readings can be large or run the other way
CBFb RUNX1 block – qHTS Assay for Compounds Blocking the Interaction Between CBF-beta and RUNX1 for the Treatment of Acute Myeloid Leukemia; 230,000 tested, under 10 active; AID 1477, 2009; AlphaScreen CBFb-His/RUNX1-biotin binding, biochemical; Potency, µM (doses to about 59.8 µM), most hits filed as inhibitors
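CBFb-His/RUNX1-biotin, 30 nM each, preincubated 20 min RT; compound 15 min RT; Ni + streptavidin beads 50 ng each, 90 min RT; AlphaScreen read.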
Each line names hits and unclear results; the compound was inactive in the other large screens. Unless noted, calls come from the whole dose curve; as a rule, active = well fitted curve in the direction sought with a large enough effect; inconclusive = small, poorly fitted or top-dose-only effect, or another doubt; inactive = no such curve, though single readings can be large; an effect the other way counts as inactive or inconclusive.

COC(=O)C1=C(C)NC(C)=C(C(=O)OCCSc2ccccc2)C1C (stereo not given)	ALDH1A1 inh inconclusive, CBFb RUNX1 block inconclusive (no result: KDM4E inh, HTT aggregate, HPGD inh)
Cc1ccc(NC(=O)c2ccc([N+](=O)[O-])o2)cc1S(=O)(=O)N1CCOCC1	HTT aggregate inconclusive, ALDH1A1 inh inconclusive (no result: HTT cytoprotect, HPGD inh)
C/C(=N\OCc1nc2ccccc2c(=O)n1/N=C/c1cc(C)cc([N+](=O)[O-])c1O)c1ccccc1	KDM4E inh 14µM, CBFb RUNX1 block inconclusive (no result: HPGD inh, ALDH1A1 inh)
Cc1cccc(C)c1NC(=O)CSc1nnc(C)n1CC1CCCO1 (stereo not given)	ALDH1A1 inh inconclusive (no result: HPGD inh)
COc1ccc(C(C)=O)cc1COc1ccc(F)cc1	ALDH1A1 inh inconclusive (no result: HPGD inh)
Cc1oc2cc(OCc3cnn(-c4ccccc4)c3)ccc2c(=O)c1Oc1ccccc1F	KDM4E inh inconclusive, ALDH1A1 inh 5.01µM
CN1C2=NCCN2C(=O)c2ccccc21	none
CCOc1cccc(/C=N/NC(=S)Nc2cc(S(=O)(=O)N3CCOCC3)ccc2N2CCOCC2)c1O	KDM4E inh 31.6µM, HTT aggregate inconclusive, CBFb RUNX1 block inconclusive (no result: HTT cytoprotect)
COc1ccc(C(=O)Cc2ccc3c(c2)OCO3)c(O)c1	HPGD inh inconclusive
CC(=O)N1CCC2(CCN(Cc3ccccc3)CC2)CC1	none (no result: KDM4E inh, HTT aggregate, CBFb RUNX1 block)
C=C1C(C(=O)N2CCOCC2)C1C(=O)N1CCOCC1 (stereo not given)	none
CCC(Sc1nc2ccccc2c2nc3ccccc3n12)C(=O)NCc1ccco1 (stereo not given)	none
O=C(c1cc2c(s1)CCCC2)n1cccn1	HTT aggregate inconclusive, HPGD inh 16µM, ALDH1A1 inh inconclusive
Cc1ccc(C(=O)Nc2nnc(NC(=S)Nc3ccccc3)s2)cc1	ALDH1A1 inh 22µM (no result: HPGD inh)
O=C(O)c1ccc(O)cc1O	none (no result: KDM4E inh, HTT aggregate)
COc1ccc(CCNC(=O)CCNS(=O)(=O)c2cccc(Cl)c2)cc1OC	none (no result: HPGD inh)
COc1ccc(NC(=O)CCCn2c(=O)c3sccc3n(Cc3ccc(C)cc3C)c2=O)cc1	ALDH1A1 inh inconclusive
O=C(O)c1cc(=O)[nH]c(SCc2ccccc2)n1	none (no result: KDM4E inh, HTT aggregate, CBFb RUNX1 block)
Cc1nn(-c2ccccc2)c(C)c1NC(=O)Cc1cccs1	HPGD inh 16µM
O=C(O)c1ccccc1C(=O)NCCc1c(C(=O)O)[nH]c2ccc(Cl)cc12	none (no result: HPGD inh, ALDH1A1 inh)
O=c1c2ccccc2nc(-c2ccccc2)n1/N=C/c1ccc([N+](=O)[O-])cc1	none
CCCCn1c(N)c(N(CC)C(=O)CSc2nnnn2-c2cc(C)ccc2C)c(=O)[nH]c1=O	ALDH1A1 inh 11µM (no result: HPGD inh)
CCOC(=O)/C(=C\c1cccc(O)c1)c1nc2sc(C)c(C)c2c(=O)[nH]1	HPGD inh 7.94µM, ALDH1A1 inh 7.94µM
CCOC(=O)C1=C(N)OC2=C(C(=O)CC(C)(C)C2)C1c1ccoc1 (stereo not given)	ALDH1A1 inh 25µM
O=C(c1ccc(-c2cccc(Cl)c2Cl)o1)N1CCOCC1	ALDH1A1 inh inconclusive (no result: HPGD inh)
CC1=C(n2nnc([N+](=O)[O-])n2)C(c2cccnc2)C(C#N)=C(N)O1 (stereo not given)	KDM4E inh inconclusive, ALDH1A1 inh 1.1µM (no result: HTT cytoprotect)
CN1CCN(NC(=O)c2cc(S(=O)(=O)Nc3ccc(Cl)cc3)ccc2Cl)CC1	none (no result: HPGD inh, ALDH1A1 inh)
Cc1ccc(S(=O)(=O)Oc2ccccc2/C=C2\SC(=O)NC2=O)cc1	ALDH1A1 inh 12.6µM (no result: HTT aggregate, HTT cytoprotect, HPGD inh)
CC(C)CNC(=O)c1cccc(NC(=O)C(C)C)c1	none (no result: HPGD inh)
CCCCCCC(=O)N(O)C1CC(=O)N(c2ccc(Br)cc2)C1=O (stereo not given)	HPGD inh 7.08µM, ALDH1A1 inh 0.562µM
O=C(c1cnn(C(=O)COc2ccccc2F)c1)c1cc(F)ccc1O	ALDH1A1 inh 0.4µM, CBFb RUNX1 block inconclusive (no result: HPGD inh)
Cc1cc(NC(=O)CSc2nc3ccccc3c(=O)n2C2CCCC2)no1	none
COc1ccccc1-c1nnc2sc(C3CCCCC3)nn12	HPGD inh 28µM
CCOC(=O)C1(CC2CCCCO2)CCN(S(=O)(=O)c2ccc(C)s2)CC1 (stereo not given)	ALDH1A1 inh 20µM (no result: HPGD inh)
C/C(N)=C(/C#N)C(=O)CSc1nc2scc(-c3ccc(F)cc3)c2c(=O)n1C	ALDH1A1 inh 16µM (no result: HPGD inh)
CCOC(=O)NC(=O)COC(=O)c1cccc2ccccc12	KDM4E inh inconclusive, ALDH1A1 inh inconclusive (no result: HPGD inh)
Cc1ccccc1OCc1nnc(SCC(=O)Nc2ccc3nc(SCC(=O)NC(C)(C)C)sc3c2)n1C	ALDH1A1 inh inconclusive
O=C(Nc1cccc(S(=O)(=O)N2CCOCC2)c1)C(c1ccccc1)N1CCCCC1 (stereo not given)	ALDH1A1 inh 7.08µM (no result: HPGD inh)
CC1CCCCC1n1c(=S)[nH]c2ccccc2c1=O (stereo not given)	HTT aggregate 20µM (no result: HPGD inh)
CCOC(=O)COc1ccccc1/C=C\[N+](=O)[O-]	HPGD inh 16µM, ALDH1A1 inh 4.5µM
O=C(Nc1ccon1)c1csc2ccccc12	HPGD inh 25µM, ALDH1A1 inh inconclusive
CCN1C(=O)[C@H]2[C@H]3[C@H](O)[C@H](O)C/C(=N/OC[C@@H](C)[C@H](OCc4ccccc4)C(C)C)[C@@H]3CC[C@@H]2C1=O	none (no result: KDM4E inh, HTT aggregate, HPGD inh)
O=C(/C=C\Nc1ccc(S(=O)(=O)Nc2ncccn2)cc1)c1ccccc1	KDM4E inh inconclusive (no result: HPGD inh, ALDH1A1 inh)
Cc1ccc(NCCC(=O)c2cccs2)cc1Cl	ALDH1A1 inh 2.51µM
CC1CCc2c(sc(N)c2C(N)=O)C1 (stereo not given)	KDM4E inh inconclusive, HPGD inh inconclusive, ALDH1A1 inh 13µM
O=C(OCCN1CCCCC1)c1ccccc1Cl	HPGD inh inconclusive
COc1ccccc1-n1c(=O)c(C#N)c(-c2ccc([N+](=O)[O-])cc2)c2cc(C(=O)c3ccccc3O)cnc21	none (no result: HPGD inh, ALDH1A1 inh)
C=CCN(C(=O)C1=NN(C2CCS(=O)(=O)C2)C(=O)CC1)c1nc(-c2ccc([N+](=O)[O-])cc2)cs1 (stereo not given)	HTT aggregate inconclusive (no result: HPGD inh)
COc1cccc(C2SCC(=O)N2c2ccc(C)cc2)c1OC (stereo not given)	ALDH1A1 inh 14µM
CCCCCCC(=O)N/N=C/Cc1ccccc1	ALDH1A1 inh 13µM
COc1ccccc1NC(=O)NCc1ccc2c(c1)OCO2	none
C=C1C(=O)O[C@@H]2[C@@H]1CC/C(C)=C\CC[C@@]1(C)O[C@H]21	HTT aggregate 14µM, HTT cytoprotect inconclusive, ALDH1A1 inh 10µM
COc1ccc(Nc2cc(C)nc3ncnn23)c(OC)c1	HPGD inh 16µM
